Calls of active or inactive are those of the source.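 How the source made its calls: active means visually confirmed hit in the image check and inhibition above 20%; inconclusive means visually confirmed hit but inhibition not above 20%; inactive means no visual hit in the image check.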
Test: endothelial E-selectin expression blockers – imaging, HUVEC, immunofluorescence, MLSMR starter and 10KST1 sets, primary screen (AID 487);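 on inhibition: signal is fraction of cell area covered by stained E-selectin grains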;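 on nuclei count: 100% = median nuclei count of all wells on the same plate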
Details: HUVEC TNFalpha-induced E-selectin immunofluorescence imaging, at 2 µM; inhibition: stronger effect = higher value; nuclei count: measured here: cell number, toxicity

Compound	nuclei count	inhibition
CCN1CCN(C(CNC(=O)c2ccc3c(c2)OCO3)c2cccnc2)CC1 (configuration not stated)	109%	-10.9% (inactive)
Cc1cccnc1-n1c(CCN2C(=O)c3ccccc3C2=O)nc2ccccc2c1=O	83.7%	-12.9% (inactive)
COc1cc2c(N3CCOCC3)cc(O)c(CC(=O)Nc3ccccc3)c2cc1OC	101%	-63.7% (inactive)
Cc1ccc(-c2nc3cc(NC(=O)C(C)C)ccc3o2)cc1C	122%	-160% (inactive)
Cc1ccc(-c2nnc(N3CCN(C(=O)CN4C(=O)c5ccccc5C4=O)CC3)c3ccccc23)cc1	133%	-158% (inactive)
Cc1cccc(OCC(=O)N(Cc2cccs2)C2CCS(=O)(=O)C2)c1C (configuration not stated)	112%	-142% (inactive)
CCN(CC)C(=O)Cn1c(=O)n(Cc2ccccc2Cl)c2c1c(=O)n(C)c(=O)n2C	85.7%	49% (inactive)
CCOc1ccccc1NC(=O)CCSc1nc2n[nH]c(C)c2c(=N)n1-c1ccccc1Cl	62.2%	30.1% (inactive)
COc1ccc(N2C(=O)CCC(C(=O)N3CCCCC3)C2c2ccc(OC)c(OC)c2)cc1 (configuration not stated)	97%	-17.5% (inactive)
COCCNC(=O)C(c1ccc(O)cc1)N(Cc1ccco1)C(=O)CCC(=O)Nc1nccs1 (configuration not stated)	116%	-52.2% (inactive)
C=CCN1C(=O)C2(/C(=C(\O)c3ccc4c(c3)OCCO4)C(=O)C(=O)N2CCCOC)c2ccccc21 (configuration not stated)	128%	-37.2% (inactive)
COc1cc2[nH]c(=O)c(C(=O)NCCCN3CCCCC3)c(O)c2cc1OC	108%	15.9% (inactive)
CCc1[nH]nc2c1C1(CCN(C(=O)OCc3ccccc3)CC1)C(C#N)=C(N)O2	124%	-28.9% (inactive)
O=C(Nc1cccc2ccccc12)N1CCN(c2ccccc2)CC1	100%	-12.2% (inactive)
CC(=O)N1CCC(N(C(=O)Nc2ccc(C)c(C)c2)C2CCCC2)CC1	106%	-61.6% (inactive)
O=C1CCCc2nc(N3CCCCC3)sc21	86.9%	-13.1% (inactive)
C=CCOc1ccc(C2/C(=C(\O)c3c(C)[nH]c(C(=O)OC)c3C)C(=O)C(=O)N2CCN(C)C)cc1 (configuration not stated)	118%	-96.2% (inactive)
Cc1cc(NC(=O)c2cccc(S(=O)(=O)N3CC(c4ccccc4)CC3=O)c2)no1 (configuration not stated)	121%	-44.9% (inactive)

Compound	nuclei count	inhibition
CCN(CCCNC(=O)CC1Oc2ccc(C)cc2NC1=O)Cc1ccccc1 (configuration not stated)	128%	-42.9% (inactive)
CN1CCc2nc(SCCOc3ccccc3)c(C#N)cc2C1	114%	-44.8% (inactive)
COc1ccc(S(=O)(=O)N2CCC(C(=O)Nc3c(F)cccc3F)CC2)cc1	126%	-55.4% (inactive)
Cc1nc2ccc(NC(=O)NCc3ccco3)cc2s1	82.3%	-15.3% (inactive)
CCNc1ccc(C(=O)OCC)cc1NC(=O)c1cc(S(=O)(=O)N2CCOCC2)ccc1C	114%	-81.9% (inactive)
CC1CCN(c2nc3c(c(=O)n(C)c(=O)n3C)n2Cc2ccccc2)CC1	139%	-81.5% (inactive)
O=C(Oc1cc2oc(=O)c3c(c2cc1Cl)CCCC3)c1ccco1	148%	-50.1% (inactive)
CCOC(=O)CNC(=O)CSc1nc(N)cc(N)n1	108%	-62.6% (inactive)
CCCC(=O)C1=C(N(C)c2ccccc2)CC(C)(C)C(C(=O)OC)C1=O (configuration not stated)	121%	-8.2% (inactive)
CCOC(=O)c1ccc(N2C(=O)CC(N(C)CCc3ccc(OC)c(OC)c3)C2=O)cc1 (configuration not stated)	117%	-20.7% (inactive)
COc1ccc(C2=NOC(C(=O)NC3CCCCC3)C2)cc1OC (configuration not stated)	96.1%	-84.9% (inactive)
CCOC(=O)c1cc(CC)sc1NC(=O)CCC(=O)O	109%	-75.3% (inactive)
O=C(C1CCN(c2nnc(-n3cccc3)s2)CC1)N1CCOCC1	102%	-50.3% (inactive)
Cn1cc(Br)c(C(=O)NC2CCCCC2)n1	238%	-145% (inactive)
CC1NC2(C(=O)N(Cc3ccccc3)c3ccccc32)C2C(=O)N(c3ccccc3)C(=O)C12 (configuration not stated)	109%	-33.8% (inactive)
O=C1CC(N2CCN(C3CCc4ccccc4C3)CC2)C(=O)N1c1ccccc1 (configuration not stated)	121%	6.6% (inactive)
CCCOc1cccc(C(=O)Nc2cc(NC(=O)c3ccco3)ccc2OC)c1	105%	8.3% (inactive)
Cn1c(SCC(=O)Nc2ccc3c(c2)OCO3)nnc1-c1cnccn1	91.7%	46.9% (inactive)
